The values below come from PubChem BioAssay (Tox21).

Assay [1] concerns the target Luciferin 4-monooxygenase (Photinus pyralis) (UniProt P08659). As to the kind of experiment: qHTS assay to identify small molecule inhibitors of firefly luciferase (AID 1224835). Further: nearly all actives have a fitted effect of over 25% in size. Further: potency means the concentration at half of the fitted maximal effect. An outline of the steps: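 Inhibition of purified Photinus luciferase is measured by luminescence. Substrate levels (D-luciferin, ATP) sit at their KM values. Each compound is tested in a concentration series.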

The nature of assay [2]: qHTS assay to identify small molecule agonists of the constitutive androstane receptor (CAR) signaling pathway - cell viability counter screen (AID 1224836). Further: series mostly up to about 92 µM; nearly all actives have a fitted effect of over 45% in size. An outline of the steps: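 Fluorescence from CellTiter-Fluor indicates live cells after 23 h exposure. The human hepatoma line expresses hCAR and a CYP2B6-2.2kb reporter. Incubation medium contains 0.75 uM PK11195 (final).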

Assay [3] can be described thus: qHTS assay to identify small molecule antagonists of the constitutive androstane receptor (CAR) signaling pathway - cell viability counter screen (AID 1224837). Further: series mostly up to about 92 µM; nearly all actives have a fitted effect of over 45% in size. An outline of the steps:
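Cytotoxicity counter-screen: CellTiter-Fluor fluorescence after 23 h compound exposure (15-point qHTS) in double-stable HepG2-CYP2B6-hCAR cells, with 50 nM CITCO added.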

Assay [4] is described as follows: qHTS assay to identify small molecule antagonists of the estrogen related receptor signaling pathway with the pleiotropic PPARgamma coactivator (PGC) from Tox21 10K library - cell viability counter screen (AID 1224840; active means well fitted cell-killing curve with a large enough effect in the repeat runs, not every such curve was filed as active; further: nearly all actives have a fitted effect of over 40% in size). In short, it runs like this: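 Counter-screen for cytotoxicity: after 17.5 h compound exposure at 37 C, CellTiter-Fluor reagent added to PGC/ERR cells for 30 min and fluorescence read. Cells were seeded at 2,000 per well 6 h before dosing.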

Assay [5] can be described thus: qHTS assay to identify small molecule agonists of the hypoxia (HIF-1) signaling pathway - cell viability counter screen (AID 1224844; calls by dose curve; further: nearly all actives have a fitted effect of over 50% in size). An outline of the steps: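 Cytotoxicity measured by CellTiter-Glo ATP luminescence in the wells also read for beta-lactamase signal. Cells were HRE-bla ME-180 (2,000/well, 0.5% dialyzed FBS), exposed to compounds for 17 h at 37C.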

The nature of assay [6]: qHTS assay to identify small molecule agonists of H2AX (AID 1224845; active means well fitted activation curve with a large enough effect in the signal ratio in the repeat runs, not every such curve was filed as active; the % refers to the signal ratio). An outline of the steps:
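Phospho-H2AX Ser139 measured by HTRF (ex 320 nm; em 665 and 620 nm) after 24 hr antibody incubation. Compounds, 15 concentrations, 0.76% DMSO, were applied to CHO-K1 cells for 3hr at 37C before lysis.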

A short description of assay [7]: qHTS assay to identify small molecule agonists of H2AX - cell viability counter screen (AID 1224847; calls by dose curve; further: top concentration of the series differs between compounds; nearly all actives have a fitted effect of over 30% in size). In short, it runs like this:
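Viability of CHO-K1 (wild type) cells after 3 hr compound exposure was measured by CellTiter-Glo luminescence.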

Assay [8] is described as follows: qHTS RealTime-Glo MT Cell Viability Assay in HepG2 cells - 24 hour (AID 1224867). Further: nearly all actives have a fitted effect of over 50% in size. In short, it runs like this: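 qHTS, HepG2, 600 cells/well, RealTime-Glo (NanoLuc + prosubstrate) added with cells; 5 h preincubation; DMSO compound addition; 37 C; luminescence at 0/8/16/24/32/40 h.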
Assay [9] is described as follows: qHTS RealTime-Glo MT Cell Viability Assay in HEK293 cells - 32 hour (AID 1224868). Further: top concentration of the series differs between compounds; nearly all actives have a fitted effect of over 50% in size. In short, it runs like this:
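Assay medium contained NanoLuc luciferase plus cell-permeant prosubstrate, added with HEK293 cells at 600 cells/well. After 5 h at 37 C/5% CO2 compounds were added; plates stayed at 37 C for 40 h with serial luminescence reads.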

Assay [10] can be described thus: A CellTox Green Cytotoxicity Assay to monitor cytotoxicity in HEK293 cells - 0 hour (AID 1224869). Further: nearly all actives have a fitted effect of over 50% in size. In short, it runs like this:
(§1)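 Fluorescence from a DNA-binding dye excluded by viable cells was measured repeatedly in the same HEK293 wells (600 cells/well) during continuous compound exposure at 37 C. Each assay gives one read point: 0, 8, 16, 24, 32 or 40 h.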

Assay [11] in a line: qHTS RealTime-Glo MT Cell Viability Assay in HepG2 cells - 40 hour (AID 1224870). Further: nearly all actives have a fitted effect of over 50% in size. In short, it runs like this: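 Real-time viability: cells seeded at 600 per well together with NanoLuc and cell-permeant prosubstrate, compounds added after 5 h incubation. Luminescence tracked at 0, 8, 16, 24, 32 and 40 h of exposure.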
Assay [12] is described as follows: A CellTox Green Cytotoxicity Assay to monitor cytotoxicity in HEK293 cells - 40 hour (AID 1224871). Further: nearly all actives have a fitted effect of over 45% in size. In short, it runs like this:
as §1

The target of assay [13] is Thyrotropin receptor (Homo sapiens) (UniProt P16473). As to the kind of experiment: qHTS assay to identify small molecule agonists of the thyroid stimulating hormone receptor (TSHR) signaling pathway (AID 1224843; calls by dose curve; further: nearly all actives have a fitted effect of over 45% in size). In short, it runs like this: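 Agonist activity read as cAMP rise via d2/cryptate HTRF competition, 1 h room-temperature detection, in HEK293 cells expressing TSHR. Fifteen-point titrations, each run in triplicate, with a 30 min room-temperature incubation beforehand.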

The nature of assay [14]: qHTS assay to identify small molecule agonists of the hypoxia (HIF-1) signaling pathway (AID 1224846; active means well fitted activation curve with a large enough effect in the signal ratio in the repeat runs, not every such curve was filed as active; the % refers to the signal ratio). In short, it runs like this: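 Compounds added to ME-180 cells carrying hypoxia-response-element beta-lactamase reporter (0.5% dialyzed FBS, 5 h preplating), 17 h at 37C; agonist activity detected by CCF4-AM B/G FRET read-out.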
Assay [15] is described as follows: qHTS assay to identify small molecule agonists of the estrogen related receptor signaling pathway with the pleiotropic PPARgamma coactivator (PGC) from Tox21 10K library (AID 1224842). Further: nearly all actives have a fitted effect of over 15% in size. An outline of the steps: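 Luminescence from One-Glo (30 min, room temperature) measured after PGC/ERR cells had 18 h at 37 C with pinned compound (23 nL in DMSO). Cells had been seeded at 2,000 per well and pre-incubated 6 h.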

A short description of assay [16]: qHTS assay to identify small molecule antagonists of the estrogen related receptor (ERR) signaling pathway from Tox21 library (AID 1224848). Further: nearly all actives have a fitted effect of over 50% in size. An outline of the steps: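 Luciferase luminescence (ONE-Glo, 30 min room temperature) was the read-out. Cells of the NTP-supplied ERR line, 2,000 per well, were given 6 h at 37 C before compound addition in DMSO and 18 h exposure at 37 C.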

Assay [17] can be described thus: qHTS assay to identify small molecule agonists of the estrogen related receptor (ERR) signaling pathway from Tox21 library (AID 1224849; calls by dose curve; further: nearly all actives have a fitted effect of over 15% in size). An outline of the steps:
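Luminescent agonist read-out (One-Glo, 30-minute room-temperature incubation) following 18-hour compound treatment at 37 C of the ERR cell line, which had been plated 6 hours before dosing.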

Structures are written as SMILES. Values without a mark were called inactive. Records with an inconclusive call do not appear. The source made the active and inactive calls. Unless noted, the call rests on the fitted dose curve; in most records, active means well fitted curve in the direction sought with a large enough effect in the repeat runs; inconclusive means weak or mixed curves; inactive means no such curve, though single readings can be large; an effect the other way counts as inactive or inconclusive.

Sequence of Thyrotropin receptor (Homo sapiens) (P16473 whole entry, looked up): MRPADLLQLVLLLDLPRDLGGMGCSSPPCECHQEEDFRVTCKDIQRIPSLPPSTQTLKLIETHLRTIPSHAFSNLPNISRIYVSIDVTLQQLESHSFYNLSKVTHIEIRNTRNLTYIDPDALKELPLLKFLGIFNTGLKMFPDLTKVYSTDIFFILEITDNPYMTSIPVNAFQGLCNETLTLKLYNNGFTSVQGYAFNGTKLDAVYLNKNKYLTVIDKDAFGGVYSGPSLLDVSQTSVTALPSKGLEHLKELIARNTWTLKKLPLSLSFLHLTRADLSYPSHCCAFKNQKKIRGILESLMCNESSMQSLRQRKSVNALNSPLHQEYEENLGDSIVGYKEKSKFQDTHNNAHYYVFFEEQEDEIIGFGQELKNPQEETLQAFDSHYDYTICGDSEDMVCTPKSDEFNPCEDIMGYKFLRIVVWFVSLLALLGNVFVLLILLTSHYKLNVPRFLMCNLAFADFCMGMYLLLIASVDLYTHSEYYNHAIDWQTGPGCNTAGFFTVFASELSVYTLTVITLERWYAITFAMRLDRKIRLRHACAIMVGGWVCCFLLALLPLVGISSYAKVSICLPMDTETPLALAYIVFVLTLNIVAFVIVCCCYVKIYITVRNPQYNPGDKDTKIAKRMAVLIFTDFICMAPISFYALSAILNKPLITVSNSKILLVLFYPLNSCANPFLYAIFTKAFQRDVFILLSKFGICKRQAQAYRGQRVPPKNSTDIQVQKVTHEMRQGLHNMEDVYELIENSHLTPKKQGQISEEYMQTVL
Sequence of Luciferin 4-monooxygenase (Photinus pyralis) (P08659 whole entry, looked up): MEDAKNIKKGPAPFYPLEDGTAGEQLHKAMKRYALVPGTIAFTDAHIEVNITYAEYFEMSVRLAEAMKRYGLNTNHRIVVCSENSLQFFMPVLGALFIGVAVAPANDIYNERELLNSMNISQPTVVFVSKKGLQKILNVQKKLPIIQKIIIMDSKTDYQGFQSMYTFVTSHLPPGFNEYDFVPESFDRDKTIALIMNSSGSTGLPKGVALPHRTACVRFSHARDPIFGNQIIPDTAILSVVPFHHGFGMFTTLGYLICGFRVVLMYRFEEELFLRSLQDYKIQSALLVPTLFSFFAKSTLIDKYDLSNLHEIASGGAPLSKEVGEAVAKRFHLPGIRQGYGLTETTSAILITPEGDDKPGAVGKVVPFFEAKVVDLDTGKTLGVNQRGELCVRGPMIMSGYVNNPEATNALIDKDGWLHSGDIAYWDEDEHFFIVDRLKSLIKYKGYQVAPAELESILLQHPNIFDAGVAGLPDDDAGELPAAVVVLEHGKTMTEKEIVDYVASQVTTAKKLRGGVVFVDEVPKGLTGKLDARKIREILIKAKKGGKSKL

In the case of `CCCc1ncc(C[n+]2ccccc2C)c(N)n1`, the Potency result in assay [1], in assay [5], in assay [6], in assay [9], in assay [11] and in assay [12] was “inactive” each time. In addition, the result in assay [2], in [3], in assay [4], in assay [7], in assay [8] and in [10] was inactive.

For the compound `CC(=O)NC(=O)c1ccccc1O`, the Potency entry in [1], in assay [13], in assay [5], in assay [6], in assay [9] and in [11] was “inactive” throughout. In addition, the result in assay [2], in assay [3], in assay [4], in assay [14], in assay [7] and in [8] was inactive. Further, the call in assay [10] was inactive.

As to `CN(C)CCCN(C)CCCN(C)C`, the Potency result in [1], in assay [13], in [5], in assay [6], in assay [9] and in assay [11] was “inactive” throughout. For the same compound, the call in [2], in assay [3], in assay [4], in assay [14], in [8] and in assay [10] was inactive.

For the compound `CCOc1c(N2CCOCC2)cnn(C)c1=O`, the Potency result in [1], in assay [13], in assay [6], in assay [9], in assay [11] and in assay [12] was “inactive” in each case. Moreover, the call in assay [2], in assay [3], in assay [4], in assay [14], in assay [7] and in [8] was inactive. Moreover, the call in [10] was inactive.

Turning to `CNC(=O)Nc1ccc(Cl)c(Cl)c1`, the Potency in assay [1] was 56.4 µM (active). The outcome in assay [2], in [3], in assay [14], in assay [8] and in [10] was inactive. Also, the Potency result in [13], in [5], in assay [6], in assay [9], in [11] and in assay [12] was “inactive” in each case.

Regarding `CCCC(=O)O[C@]1(C(=O)CC)CC[C@H]2[C@@H]3CCC4=CC(=O)CC[C@]4(C)[C@H]3[C@@H](O)C[C@@]21C`, the Potency entry in assay [1], in assay [6], in assay [11] and in assay [12] was “inactive” each time. Besides, the compound was classed as inactive in assay [2], in assay [3], in assay [4], in [14], in [8] and in assay [10].

In the case of `CCCCS(=O)(=O)N[C@@H](Cc1ccc(OCCCCC2CCNCC2)cc1)C(=O)O`, the Potency result in assay [1], in assay [13], in [6], in [9] and in assay [11] was “inactive” throughout. Further, the result in [2], in [3], in [4], in [14], in assay [7] and in assay [8] was inactive. The call in [10] was inactive.

With `CCN1C=CN(C)C1C` (stereo unspecified), the Potency entry in assay [1], in assay [15], in assay [13], in assay [5], in assay [6] and in assay [16] was “inactive” each time. Also, the Potency result in assay [9], in assay [11] and in assay [12] was “inactive” throughout. Further, the outcome in assay [2], in assay [3], in assay [4], in assay [14], in [17] and in assay [8] was inactive.

Turning to `N[C@H](C(=O)O)[C@@H](O)c1ccc(O)c(O)c1`, the Potency result in assay [1], in assay [13], in [5], in assay [9], in assay [11] and in [12] was “inactive” each time. The result in assay [2], in assay [3], in assay [14], in assay [7], in [8] and in assay [10] was inactive.
